A selection: hits, their analogues and other compounds. The true share with any hit is near 2.8%.
Smad3 inh: Smad3/FoxH1 peptide binding inhibitors, primary screen, biochemical, TR-FRET; AID 630, 2007; actives 0.29% (n = 88,000); TR-FRET Smad3/Dy647-FoxH1 peptide binding, europium anti-His; inhibition, % at 25 µM;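 active = compounds that reduce the energy-transfer binding signal between the protein and its labelled peptide by more than half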;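 note: 0% = Smad3 plus labelled peptide maximal FRET and 100% = peptide-only background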
Target sequence (P84022 whole entry, looked up): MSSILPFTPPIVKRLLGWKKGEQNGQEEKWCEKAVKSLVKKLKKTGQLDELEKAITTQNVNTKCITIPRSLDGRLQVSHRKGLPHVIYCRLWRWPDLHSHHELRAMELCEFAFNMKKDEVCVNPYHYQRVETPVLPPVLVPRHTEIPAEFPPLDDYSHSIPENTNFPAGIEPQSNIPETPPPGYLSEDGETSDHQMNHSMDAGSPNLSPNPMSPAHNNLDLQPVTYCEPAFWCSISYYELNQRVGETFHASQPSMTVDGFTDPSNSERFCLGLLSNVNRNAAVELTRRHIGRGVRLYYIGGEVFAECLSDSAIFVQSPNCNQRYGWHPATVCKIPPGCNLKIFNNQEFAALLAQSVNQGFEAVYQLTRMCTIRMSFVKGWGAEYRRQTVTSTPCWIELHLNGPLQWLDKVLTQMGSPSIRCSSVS
ERa coact inh: ERα–SRC-1 coactivator interaction inhibitors, primary screen, biochemical, TR-FRET, ERα LBD, estradiol-bound; TR-FRET ER-alpha LBD / SRC-1 peptide; inhibition, % at 25.6 µM; actives 1.7% (n = 86,000); AID 629, 2007; in the data active = inhibition above about 50%;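 note: 0% = receptor plus peptide control and 100% = peptide only without receptor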
MRP-1 activ: H69AR viability gain despite doxorubicin, primary screen, MRP-1 activator project, H69AR cells, CellTiter-Glo; viability rescue; viability increase, % at 10 µM; actives 0.61% (n = 140,000); AID 799, 2007;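 active = viability gain under doxorubicin at or above a set limit, the compound median plus 3 SD, cut at about 4.7% in these data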;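 note: MRP-1 overexpressing cells given doxorubicin 25 µM after compound pretreatment; 18-22 h compound pretreatment then 72 h with doxorubicin before readout; 0% = doxorubicin-only wells and 100% = vehicle-treated cells without doxorubicin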
ERb SRC1 inh: inhibitors of ERβ-SRC1 coactivator interaction, primary screen, biochemical, TR-FRET, ERβ LBD, SRC-1 peptide | Estrogen receptor beta (Homo sapiens), Q92731 | TR-FRET ER-beta LBD / SRC1-Cy5 peptide binding; receptor agonist-loaded with 1 µM estradiol | inhibition, % at 25.6 µM | actives 1.3% (n = 86,000);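 active = compounds whose percent inhibition of the receptor-coactivator binding signal exceeds about 50% in the single-dose screen, limit read from the data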;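 note: 0% = receptor plus peptide wells without compound and 100% = peptide-only wells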
ERa coact pot: enhancers of ERα–SRC-1 coactivator binding, primary screen, biochemical, TR-FRET, ERα LBD, low estradiol; TR-FRET ERalpha-LBD/SRC-Cy5 coactivator binding, 2 h; 100 = basal binding, no effect; coactivator binding (% of control), % at 25.6 µM; actives 1.3% (n = 86,000); in the data active = activity above about 200%;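 note: binding measured in presence of low estradiol as agonist stimulus; 0% = peptide alone without receptor and 100% = receptor with peptide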
MRP reversal: reversal of MRP1-mediated doxorubicin resistance, primary screen, H69AR cells, doxorubicin co-treatment; H69AR cells + 2 uM doxorubicin, CellTiter-Glo, 72 h; differential viability (reversal), % at 10 µM; actives 0.04% (n = 85,000);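 active = viability drop by adding the cancer drug above about 55%, with treated viability meeting a 40% cutoff, limit read from the data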;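 note: viability without doxorubicin minus viability with 2 µM doxorubicin for each compound; larger differential means the compound sensitizes cells more to doxorubicin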
* = called active by the depositor; / = no result shown; [ ] = another dose, or the depositor's remark.

SMILES	Smad3 inh	ERa coact inh	MRP-1 activ	ERb SRC1 inh	ERa coact pot	MRP reversal
Cc1[nH]c(=S)sc1Cc1ccc(F)cc1	/	/	-1.3	/	/	/
CCCN1C(=O)SC(CC(=O)Nc2ccccc2C)C1=O (stereo not given)	5.5	-28.3	1.4	-25.2	111.1	-62.6
CCOC(=O)c1ccc(NC(=O)COc2cc(=O)n(CC)c3ccccc23)cc1	-68.1	-65.9	-1.2	-19.0	890.2*[fluorescence artefact?]	-20.1
O=C(/C=C/c1cccs1)N1CCN(c2ccccc2F)CC1	/	/	-1.9	/	/	/
CC(C)CC(=O)Nc1ccc(C(=O)COc2ccc(-c3nnco3)cc2)cc1	6.0	69.6*	0.2	30.9	49.4	11.1
O=C1c2ccccc2C(=O)C1c1ccnc2ccccc12	33.0	15.2	-5.7	31.3	241.8*	-0.2
COc1ccc(CNC(=O)COC(=O)CCCOc2ccc(Cl)cc2Cl)cc1	/	/	4.9*	/	/	/
Cc1occc1-c1nnc(SCc2cc(=O)n3cc(Br)ccc3n2)n1C	7.7	61.1*	-1.9	52.8*	120.5	14.0
Cc1cc(NC(=O)CN2CCN(Cc3ccccc3)CC2)nc2c1c(=O)oc1ccccc12	3.9	12.8	/	24.5	103.5	-14.6
COc1ccc2nc(SCC(=O)N3CCCCCC3)c(C#N)cc2c1	3.0	9.9	0.3	9.4	107.6	-12.4
Cn1c(=O)c2c(nc(NCCc3ccccc3)n2CC(=O)NCCc2ccccc2)n(C)c1=O	1.8	17.3	-0.5	33.5	229.1*[fluorescence artefact?]	-27.5
CCOCCCNC(=O)c1ccc(N(C)S(=O)(=O)c2ccc(OC)cc2)cc1	-1.0	-6.5	-0.9	-5.1	111.3	16.2
CC1(C)[C@H]2CC[C@]1(C)[C@H](OC(=O)CSC#N)C2	-4.7	/	/	/	/	/
CCCC1=NN2C(=N)/C(=C\c3ccc(SCc4ccco4)o3)C(=O)N=C2S1	10.4	83.8*[fluorescence artefact?]	-2.4	69.5*	60.8	-3.5
COc1ccc2c(c1)c1nc3ccccc3nc1n2CCn1c(=O)oc2ccccc21	/	/	-1.9	/	/	/
CCOC(=O)c1sc(NC(=O)CSc2nc3c(cc2C#N)CCCCCC3)c(C#N)c1C	-5.3	25.4	-1.6	37.0	365.9*[fluorescence artefact?]	/
COc1ccc(OC)c2[nH]c(=O)c(CCNC(=O)C(C)C)cc12	-1.1	-3.0	2.0	-1.9	118.9	-5.8
C=C(C)c1ccc(C(C)(C)NC(=O)N2CCN(C)CC2)cc1	70.6*	-2.4	-2.5	4.7	536.6*[fluorescence artefact?]	3.9
Cc1cc(C)cc(NC(=O)C2CCCN(c3nc(C)cc(C)n3)C2)c1 (stereo not given)	-5.0	3.5	-4.8	74.6*[fluorescence artefact?]	90.0	1.4
COc1ccc2c3c([nH]c2c1)[C@H]1C[C@@H]2[C@H](C[C@@H](O)[C@H](OC)[C@H]2C(=O)O)CN1CC3	11.1	/	/	/	/	/
O=S(=O)(N1CCCCC1)N1CCN(CC(O)COc2ccc3cc(Br)ccc3c2)CC1 (stereo not given)	12.4	-5.5	-0.4	-7.5	253.3*	12.6
Cc1ccc(Nc2nnc(-c3ccc(N4CCOCC4)c([N+](=O)[O-])c3)c3ccccc23)cc1	/	/	5.2*	/	/	/
c1cncc(-c2cccnc2)c1	-10.9	23.5	-2.8	14.3	93.3	16.8
Nc1ncnc2nc[nH]c12.Nc1ncnc2nc[nH]c12.[Cl][Pt]([Cl])([Cl])[Cl]	70.5*	/	/	/	/	/
Cc1ccc(N2C(=O)CS/C2=C(\C(Cl)=C(Cl)Cl)[N+](=O)[O-])cc1	52.2*	22.5	-3.6	32.8	109.9	-2.5
SMILES	Smad3 inh	ERa coact inh	MRP-1 activ	ERb SRC1 inh	ERa coact pot	MRP reversal
Nc1c(C(=O)Nc2ccc(F)cc2)sc2nc(-c3ccco3)ccc12	0.9	67.2*[fluorescence artefact?]	-1.7	64.4*	98.5	-7.4
Cc1nc(SCC(=O)c2ccccc2)c(C#N)c(-c2ccco2)c1C(=O)NCc1ccco1	3.1	18.1	-5.3	18.7	235.7*	6.3
N=C(N)SCc1nc2ccccn2c1Br	/	/	7.9*	/	/	/
Cc1c(C(=O)OC(C)C)sc(N)c1C(=O)OC(C)C	/	/	5.4*	/	/	/
NNC(=O)Cc1cccnc1	6.5	/	/	/	/	/
NC1=NC(=O)/C(=C/c2cn(CCC(=O)O)nc2-c2ccc(Cl)cc2)S1	/	/	5.5*	/	/	/
O=C1c2ccccc2-c2ccc(N(Cc3ccc(Br)cc3)Cc3ccc(Br)cc3)cc21	4.2	/	/	/	/	/
COCCn1c(C)cc(C(=O)COC(=O)c2cc3c(s2)CCC3)c1C	1.0	76.5*[fluorescence artefact?]	0.2	65.8*	50.0	2.9
COC(=O)c1cc(NC(=O)Cn2c(=O)cnc3ccccc32)cc(C(=O)OC)c1	-0.7	55.1*	-1.7	24.5	79.8	5.7
Brc1ccc(OCc2nnc3n2CCC3)cc1	/	/	7.0*	/	/	/
CSc1nnc2c(n1)OC=Nc1ccccc1-2	12.9	-32.6	-1.3	-12.9	105.4	-5.1
CN(Cc1ccccc1)C(=O)CCSc1nc(-c2ccc3c(c2)OCO3)cc(C(F)(F)F)n1	0.8	-11.7	-4.8	1.2	114.1	-15.7
CC(C)CCNC(=O)COc1ccc2c3c(c(=O)oc2c1)CCC3	16.3	48.2	0.2	29.3	352.1*	-22.9
CCOC(=O)c1c(Cc2cccc(Cl)c2)c[nH]c1C	/	/	-0.1	/	/	/
CC1(C)[C@@H]2CC[C@@]1(CC(=O)O)[C@@H](Cl)C2	-6.1	/	/	/	/	/
Cc1cccc(NC(=O)Cn2nnc(-c3ccc(CN4CCCC4)cc3)n2)c1C	4.2	11.2	-0.8	17.0	204.3*[fluorescence artefact?]	10.6
CC(C)CCn1c(=O)c2ccccc2n2c(CN(C)Cc3ccccc3)nnc12	1.1	1.1	-4.2	0.0	87.2	61.5*
CCCS(=O)(=O)N1CCC(C(=O)NCCN(C)Cc2ccccc2)CC1	13.8	-8.9	-0.6	2.5	105.1	-6.2
CCC(=O)Oc1ccc(-c2cnc3ccccc3n2)cc1	/	/	-2.0	/	/	/
COc1ccc2c(c1)Cc1cc(N=[N+]([O-])c3ccc4c(c3)Cc3cc(OC)ccc3-4)ccc1-2	21.9	/	/	/	/	/
O=c1[nH]c(=O)n(Cc2ccco2)c2c1C(C(F)(F)F)(C(F)(F)F)N=C(CCC1CCCCC1)N2	5.9	2.4	-3.1	3.9	105.2	-6.8
O=C(O)c1ccccc1NCn1c(=S)sc2ccccc21	22.7	/	/	/	/	/
O=C(Cn1c(=O)oc2cc(S(=O)(=O)N3CCCC3)ccc21)Nc1ccc(C(F)(F)F)cc1	0.0	69.3*[fluorescence artefact?]	2.7	2.9	144.0	15.8
Cc1cc(NC(=O)Cn2c(C)nc3ccccc3c2=O)ccc1Br	8.3	19.5	-1.8	8.8	265.4*	-1.1

Compound activity: PubChem BioAssay, several laboratories
